This passage reports INHIBITION results from ChEMBL document CHEMBL4513216, “Probing the Open Global Health Chemical Diversity Library for Multistage-Active Starting Points for Next-Generation Antimalarials” (ACS Infect Dis, 2020).

The whole screen tested about 69,000 compounds, of which about 8,600 (12%) showed an effect of 50% or more. Shown is part of a subset that was picked to be rich in strong results.

The assay concerns Plasmodium berghei. Briefly: Screen against P. berghei liver stage (PbLuc), transformed with Luciferase, at 10uM. The conditions noted are these: tested at 10 uM. In kind it is functional, HepG2.
As to `Cc1cc(C(F)(F)F)nn1CCCNC(=O)C1CCN(S(C)(=O)=O)CC1`, the INHIBITION amounted to 0.87%. Under `CN(CC(O)CO)c1nc(-c2cccnc2)nc2c1CCNC2` (stereo not drawn) stands 26.1%. As for `COc1ncccc1NC(=O)NCC1CC1`, the figure is 12.2%; as for `COCC1CN(S(=O)(=O)Cc2ccccc2)Cc2c1cnn2C` (stereo not drawn), 54.1%. As to `Cc1cccnc1CN1CCN(C(=O)[C@@]23CNC[C@@H]2CN(C)C3)CC1`, the INHIBITION was found to be 41.5%. Under `COc1ccc(CN2CCO[C@H]3[C@H](OCCN4CCCC4)CC[C@@H]32)cc1` stands 0.618%; under `Cc1ccc(S(=O)(=O)N2CCc3nc(C4CCNCC4)ncc3C2)cc1`, 68.2%; under `CC(C)(NC(=O)c1ccc(-c2ccc(F)cc2)s1)C(N)=O`, 4.12%. Regarding `Cc1nn(-c2ccccc2)c(C)c1-c1ccnc(N2CCCOCC2)n1`, the INHIBITION was -54.3%. Take `Cc1nc(CN2CCCC(N(C)CCCc3ccccc3)C2)no1` (stereo not drawn): the INHIBITION is listed as -11.4%. As for `c1cc(NCc2cscn2)cc(OCCN2CCCCC2)c1`, the figure is 56.1%; as for `CCC(C)N(Cc1sccc1C)C(=O)c1ccc(S(C)(=O)=O)cc1` (stereo not drawn), 20.3%. As for `COCCn1cnnc1C1CCCN(c2cnccn2)C1` (stereo not drawn), the figure is 30.4%; as for `CC(=O)N1CCCCC12CCCN(Cc1ccco1)C2` (stereo not drawn), 28.4%; as for `COc1nc2cc(C)ccc2cc1CN(C)Cc1cc(C)[nH]n1`, 36.1%. As for `CCc1ccc(CN2C[C@@H](C)C3(CCN(CC(=O)N(C)C)C3=O)C2)o1` (stereo partly drawn), the figure is 21.1%; as for `CC(C)C(=O)N1Cc2ccccc2CC2(CCCCN2C)C1` (stereo not drawn), 53.2%; as for `Cc1ncc(CNC(=O)NCC(C)Oc2ccccc2F)s1` (stereo not drawn), -47.3%.

Regarding `CC(=O)N1CCN(C(=O)C2SCCc3sccc32)CC1` (stereo not drawn), the INHIBITION was 8.47%. As to `CC(c1ccccc1)N(C)C(=O)CN1CCN(c2cnccn2)CC1` (stereo not drawn), the INHIBITION amounted to 47.2%. As for `FC1(F)CCN(c2ccccc2)CC12CCN(c1ncccn1)C2` (stereo not drawn), the figure is -15.3%; as for `CCN(Cc1ccncc1)CC1(O)CCN(C(=O)c2cccc(C)c2)C1` (stereo not drawn), -9.32%; as for `C[C@]1(O)CCN(Cc2cccnc2)C[C@@H]1Oc1cccc(F)c1`, 44.1%. As for `Fc1cccc2ncnc(NCC3(N4CCOCC4)CCSC3)c12` (stereo not drawn), the figure is 91.1%. On to `CCc1cc(CNC(=O)Nc2cc(F)ccc2N2CCCCC2)on1`, for which the INHIBITION was 26.6%.

With `COc1ccccc1OCc1cc(C(=O)NC[C@@H]2CCCN2)n[nH]1`, the INHIBITION is listed as 82.9%. With `COc1ccc(C(=O)NS(=O)(=O)c2cc(Cl)sc2Cl)cc1OC(F)F`, the INHIBITION was found to be 27.7%. In the case of `CCc1cc(CNC(=O)NCC(c2ccco2)N2CCCC2)[nH]n1` (stereo not drawn), the INHIBITION amounted to 36.6%. Under `COCCN1C(=O)CCC12CCC(NC(=O)c1cnccn1)CC2` (stereo not drawn) stands -14.7%. On to `O=C(c1ccc[nH]1)N1CCc2c(cccc2S(=O)(=O)N2CCOCC2)C1`, for which the INHIBITION is reported as 22.2%. Under `CSCc1cc(F)ccc1CNC(=O)N1CCC[C@@H]1CO` stands 31.9%. As for `Cc1ccc(CN(CCCn2ccnc2)Cc2cc(F)ccc2F)s1`, the figure is 88.1%; as for `CN(Cc1ccncc1)C1CC2(CCN(Cc3ccccn3)CC2)C1`, 28.7%.
